An excerpt weighted towards active compounds, which were near 1.6% of everything screened.
STAT1 inh: STAT1 signaling inhibition. NIH 3T3 STAT1-luciferase reporter, IFN-gamma, luminescence. inhibition, % at 5.5 µM. 200,000 tested, 0.35% active;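 active means inhibition above a set limit, the mean inhibition across all tested compounds plus 3 SD, cut at about 34% in these data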;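 further: 0% = IFN-gamma with DMSO and 100% = IFN-gamma with 300 µM nifuroxazide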
Platelet DG rel: platelet dense granule release activity; inhibition, %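 (compounds screened at 7.5 µM in platelet-rich plasma)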; AID 1663; human platelet-rich plasma, SFLLRN dense granule ATP release, luminescence; 300,000 tested, 0.22% active;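 active means mean replicate score, as percent of positive control, at or above 50; inconclusive means mean below 50 but at least one replicate at or above 50; inactive means mean and every replicate below 50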
PPC-1+TRAIL kill: kills PPC-1 cancer cells in the presence of TRAIL | AID 1443 | cell killing (% activity), % at 4 µM or 5 µM | PPC-1 cells + TRAIL, ATPLite viability luminescence | 220,000 tested, 0.41% active;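 active means cell killing above 50% in the first pass at 4 µM, then a duplicate retest at 5 µM averaging 50% or more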;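 further: plate controls were cells with TRAIL plus DMSO for no effect and medium-only wells lacking cells for full effect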
STAT3 inh: inhibitors of IL-6 induced STAT3 signaling | U3A cells, IL-6 STAT3-luciferase reporter, luminescence; host cell line lacks STAT1 | inhibition, % at 5.5 µM | 190,000 tested, 0.89% active;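 active means inhibition above the mean inhibition across all screened compounds plus 3 SD, cut at about 44% in these data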;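 further: 0% = DMSO only wells and 100% = 100 µM nifuroxazide control wells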
TRAIL sens C8: caspase-8 TRAIL sensitization; NB7+C8 cells + TRAIL, ATPlite viability luminescence; inhibition (viability loss, TRAIL sensitization), % at 10 µM; 360,000 tested, 1% active; AID 624354;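 active means compounds causing at least 50% loss of cell viability in the single-dose screen, relative to plate controls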
PPC-1 tox: kills PPC-1 cells. shares compounds with PPC-1+TRAIL kill. PPC-1 viability, ATPlite luminescence, overnight. cytotoxicity, % at 5 µM. 1,200 tested, 50% active;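 active means reconfirmed compounds whose average cytotoxicity reaches 50% or more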;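 further: 0% = DMSO-treated cells and 100% = wells holding medium but no cells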
* marks the source's active call; other numbers are inactive results.

How did CCCS(=O)(=O)NC(=O)C1(C)CCN(C(=O)c2ccc(SC(F)(F)F)cc2)C1 (centres undefined) do in these assays?
TRAIL sens C8: -13.1

Results for CC(C)(C)c1ccc(-c2cc(C(=O)NNC(=O)Nc3ccccc3)c3ccccc3n2)cc1 ?
STAT1 inh: -8.7; Platelet DG rel: 6.4; PPC-1+TRAIL kill: 64.5*; STAT3 inh: -7.7; TRAIL sens C8: 68.4*; PPC-1 tox: 60.6*

Results for N/C(=N\OCc1ccc([N+](=O)[O-])cc1)c1ccccn1 ?
STAT1 inh: 90.0*; Platelet DG rel: 62.6*; PPC-1+TRAIL kill: 85.7*; STAT3 inh: 110.3*; PPC-1 tox: 85.0*

How did NS(=O)(=O)c1cccc(NC(=O)c2cc3ccccc3o2)c1 do in these assays?
STAT1 inh: -17.2; Platelet DG rel: 3.5; PPC-1+TRAIL kill: 35.1; STAT3 inh: 18.7; TRAIL sens C8: 63.4*; PPC-1 tox: 36.0

What do the screens show for `CN=c1scc(-c2ccc([N+](=O)[O-])cc2)n1/N=C/c1ccco1`?
STAT1 inh: -21.2; Platelet DG rel: -4.8; PPC-1+TRAIL kill: 4.5; STAT3 inh: 29.8; TRAIL sens C8: 5.5

Results for Cc1ccccc1-c1cnc(C(O)c2ccc(-c3ccccc3)cc2)[nH]1 (centres undefined) ?
TRAIL sens C8: 6.0

What do the screens show for `CCNC(=S)NNC(=O)c1cc(-c2ccc(OCC)cc2)nc2ccccc12`?
STAT1 inh: 86.2*; Platelet DG rel: 103.4*; PPC-1+TRAIL kill: 93.0*; STAT3 inh: 98.9*; TRAIL sens C8: 85.7*; PPC-1 tox: 93.0*

Results for CCc1nc2ccc(C(=O)Nc3cc(-c4ccccc4)ccc3OC)cn2c1N(C)C(=O)c1cccc(OC)c1 ?
TRAIL sens C8: 19.4

What do the screens show for `CC(C)(C)c1ccc(NC(=O)Nc2ccc(OCC(=O)N3CCOCC3)cc2)cc1`?
STAT1 inh: -38.5; Platelet DG rel: -8.5; PPC-1+TRAIL kill: 63.1*; STAT3 inh: 12.1; TRAIL sens C8: 78.0*; PPC-1 tox: 63.1*

What do the screens show for `O=C(Nc1ccccc1F)c1ccc2ncsc2c1`?
TRAIL sens C8: -17.6

What do the screens show for `CCC(CC)c1nnc(NC(=O)c2cccc(S(=O)(=O)N3CCc4ccccc43)c2)s1`?
STAT1 inh: 1.5; Platelet DG rel: -3.8; PPC-1+TRAIL kill: 19.3; STAT3 inh: -8.7; TRAIL sens C8: -0.5

What do the screens show for `Nc1cccc(O)c1`?
TRAIL sens C8: -11.2

What do the screens show for `On1onc2c3cc(-c4ccccc4)nc3ccc21`?
STAT1 inh: -16.5; PPC-1+TRAIL kill: 23.8; STAT3 inh: 4.8; TRAIL sens C8: 2.6; PPC-1 tox: 17.6

What do the screens show for `C(=C\c1nc2ccccc2[nH]1)/c1ccccc1`?
STAT1 inh: 43.0*; Platelet DG rel: inconclusive; PPC-1+TRAIL kill: 87.5*; STAT3 inh: 81.9*; TRAIL sens C8: 85.6*; PPC-1 tox: 87.9*

How did O=C(Nc1ccc(N2CCOCC2)cc1)c1cnsn1 do in these assays?
STAT1 inh: 44.1*; Platelet DG rel: 13.1; PPC-1+TRAIL kill: 73.1*; STAT3 inh: 86.8*; TRAIL sens C8: 70.9*; PPC-1 tox: 71.0*

Results for COc1ccc(-n2c(SCC(=O)NCC3CCCO3)nc3c(c2=O)SCC3)cc1OC (centres undefined) ?
Platelet DG rel: -5.3; TRAIL sens C8: -7.5

What do the screens show for `Cc1cccc(C)c1NC(=O)C(c1ccnc2ccccc12)N1CCN(CCN(C)C)CC1` (centres undefined)?
TRAIL sens C8: -7.4

What do the screens show for `O=C(COc1ccccc1)Nc1ccncc1`?
STAT1 inh: 9.0; Platelet DG rel: -4.4; PPC-1+TRAIL kill: 6.0; STAT3 inh: 6.4; TRAIL sens C8: 1.7

What do the screens show for `O=c1oc(/C=C/c2ccccc2)nc2sc3c(c12)CCC3`?
STAT1 inh: -10.8; Platelet DG rel: 8.8; PPC-1+TRAIL kill: 8.0; STAT3 inh: 7.9; TRAIL sens C8: 7.8; PPC-1 tox: -0.9

How did C=CCNc1ncnc2c1ncn2[C@H]1CN(C2CCCC2)C[C@@H](CO)O1 do in these assays?
TRAIL sens C8: 3.0

How did O=C1CC[C@@H]2C[C@@]3(C[C@@H]4CCN1[C@H]24)Nc1cc([N+](=O)[O-])ccc1NC3=NCc1ccccc1 do in these assays?
TRAIL sens C8: -9.3

What do the screens show for `C[C@@H](CO)NC(=O)c1ccc2c3n(nc2c1)-c1ccccc1CO3`?
Platelet DG rel: 42.0; PPC-1+TRAIL kill: 88.7*; TRAIL sens C8: 90.8*; PPC-1 tox: 90.9*

Results for O=C(Nc1ccccc1C(=O)NCc1ccccc1)c1ccccc1Br ?
STAT1 inh: -0.1; Platelet DG rel: 14.2; PPC-1+TRAIL kill: 7.9; STAT3 inh: -0.4; TRAIL sens C8: -2.0

What do the screens show for `O=C(Nc1ccc(F)cc1)c1nn(-c2ccccc2)c(=O)cc1Cl`?
STAT1 inh: 14.1; Platelet DG rel: 1.9; PPC-1+TRAIL kill: 5.2; STAT3 inh: -2.5; TRAIL sens C8: -11.5; PPC-1 tox: 0.4

How did Cc1ccc(-c2cn3c(=O)cc(C)[nH]c3n2)cc1 do in these assays?
STAT1 inh: -21.1; Platelet DG rel: -0.7; PPC-1+TRAIL kill: 70.8*; STAT3 inh: 28.9; TRAIL sens C8: 71.1*; PPC-1 tox: 69.3*

Results for N/C(=N\OC(=O)c1ccco1)c1ccc(Cl)cc1 ?
STAT1 inh: -42.4; Platelet DG rel: -4.0; PPC-1+TRAIL kill: 3.3; STAT3 inh: 15.0; TRAIL sens C8: -6.3

How did CCCS(=O)(=O)NC(=O)C1(C)CCN(C(=O)Cc2cccc3ccccc23)C1 (centres undefined) do in these assays?
TRAIL sens C8: -23.7

How did Cc1cccc(S(=O)(=O)NC(=O)C2(C)CCN2C(=O)c2cccc(F)c2)c1 (centres undefined) do in these assays?
TRAIL sens C8: -5.6

What do the screens show for `COc1cccc(-c2cnc(C(O)c3ccc(Cl)cc3C)[nH]2)c1` (centres undefined)?
TRAIL sens C8: -8.1

Results for C[C@@H]1CCCCO[C@@H](CN(C)Cc2ccncc2)[C@@H](C)CN([C@H](C)CO)C(=O)c2cc(NC(=O)c3ccccc3)ccc2O1 ?
TRAIL sens C8: 14.4

How did CCCOc1ccccc1C1C(C(=O)OC)=CN(C(C)C)C=C1C(=O)OC do in these assays?
STAT1 inh: 8.8; Platelet DG rel: 4.0; PPC-1+TRAIL kill: -14.0; STAT3 inh: -3.0; TRAIL sens C8: -6.2

Results for c1ccc(Nc2ncnc3c2oc2ccccc23)cc1 ?
STAT1 inh: -35.2; Platelet DG rel: -1.4; PPC-1+TRAIL kill: 4.7; STAT3 inh: 0.0; TRAIL sens C8: 18.5; PPC-1 tox: 1.3

How did COC(=O)c1sccc1OCc1cccc(OC)c1 do in these assays?
STAT1 inh: -3.0; Platelet DG rel: 8.9; PPC-1+TRAIL kill: 15.4; STAT3 inh: 15.3; TRAIL sens C8: -5.2

Results for O=C(O)c1cccc2c1C(=O)c1cc([N+](=O)[O-])ccc1-2 ?
TRAIL sens C8: 4.1

Results for CCOC(=O)Cc1ccc(NC(=O)c2ccccc2Br)cc1 ?
STAT1 inh: 2.0; Platelet DG rel: -1.2; PPC-1+TRAIL kill: 37.0; STAT3 inh: 13.0; TRAIL sens C8: 11.3
